The text below walks through data of PubChem BioAssay (NCATS).

Assay [1] deals with Transient receptor potential cation channel subfamily V member 1 (Homo sapiens) (UniProt Q8NER1). As to the kind of experiment: HTS Assay for Compounds that Act as Enhancers of the Vanilloid Receptor 1 (AID 488979). Also: 0% is about no effect. An outline of the steps: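 TRPV1-expressing cells loaded with Fluo-8 calcium dye; compounds added and calcium influx read kinetically for 3 min (agonist phase), then capsaicin at EC20 added and read 2 min more for enhancement. Fluorescence ex 480/em 520 nm.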
Chain of Transient receptor potential cation channel subfamily V member 1 (Homo sapiens) (Q8NER1 whole entry, looked up): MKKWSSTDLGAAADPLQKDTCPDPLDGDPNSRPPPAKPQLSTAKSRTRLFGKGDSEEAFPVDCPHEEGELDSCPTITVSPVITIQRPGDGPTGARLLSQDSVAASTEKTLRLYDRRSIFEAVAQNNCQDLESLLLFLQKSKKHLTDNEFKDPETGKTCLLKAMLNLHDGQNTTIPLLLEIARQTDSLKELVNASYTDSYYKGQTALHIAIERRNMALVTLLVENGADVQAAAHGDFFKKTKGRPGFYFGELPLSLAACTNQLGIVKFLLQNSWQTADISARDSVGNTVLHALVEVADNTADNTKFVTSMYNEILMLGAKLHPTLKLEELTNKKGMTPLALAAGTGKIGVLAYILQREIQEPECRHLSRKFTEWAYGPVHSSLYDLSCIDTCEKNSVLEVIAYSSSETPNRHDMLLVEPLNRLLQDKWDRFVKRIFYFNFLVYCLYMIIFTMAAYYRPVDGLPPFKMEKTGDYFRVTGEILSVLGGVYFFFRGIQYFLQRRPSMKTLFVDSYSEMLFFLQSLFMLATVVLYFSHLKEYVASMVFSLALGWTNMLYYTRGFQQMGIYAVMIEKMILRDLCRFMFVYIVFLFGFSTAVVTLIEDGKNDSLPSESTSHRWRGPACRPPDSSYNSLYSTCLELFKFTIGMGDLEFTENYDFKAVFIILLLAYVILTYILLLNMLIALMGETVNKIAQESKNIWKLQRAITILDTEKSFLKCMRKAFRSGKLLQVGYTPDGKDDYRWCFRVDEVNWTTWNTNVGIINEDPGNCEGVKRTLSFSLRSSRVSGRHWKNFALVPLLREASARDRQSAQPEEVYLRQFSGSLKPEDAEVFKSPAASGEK

Assay [2] deals with Thyrotropin receptor (Homo sapiens) (UniProt P16473). As to the kind of experiment: qHTS Assay for Antagonists of the Thyroid Stimulating Hormone Receptor (AID 488980). Also: series mostly up to about 58 µM; 0% is about no effect. An outline of the steps:
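Cells expressing human TSHR (HEK293) are dispensed in HBSS/HEPES containing 70 uM RO 20-1724, compound is added, then TSH at EC80 (4 nM final). Antibody in lysis buffer follows, 30 minutes at room temperature before HTRF detection.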
(In general: In qHTS, concentration-response curves come from the screen itself.)

In assay [3] the target is D(1A) dopamine receptor (Homo sapiens) (UniProt P21728). As to the kind of experiment: HTS Assay for Allosteric Agonists of the Human D1 Dopamine Receptor: Primary Screen for Agonists (AID 488981). Also: 0% is about no effect. An outline of the steps: (§1)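 Tetracycline-induced HEK293 T-REx cells force-coupled to calcium signalling were incubated overnight at 30 C and dye-loaded at room temperature. Calcium flux over 180 s after compound addition flagged agonists; a further 180 s read after EC20 dopamine flagged potentiators.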
Chain of D(1A) dopamine receptor (Homo sapiens) (P21728 whole entry, looked up): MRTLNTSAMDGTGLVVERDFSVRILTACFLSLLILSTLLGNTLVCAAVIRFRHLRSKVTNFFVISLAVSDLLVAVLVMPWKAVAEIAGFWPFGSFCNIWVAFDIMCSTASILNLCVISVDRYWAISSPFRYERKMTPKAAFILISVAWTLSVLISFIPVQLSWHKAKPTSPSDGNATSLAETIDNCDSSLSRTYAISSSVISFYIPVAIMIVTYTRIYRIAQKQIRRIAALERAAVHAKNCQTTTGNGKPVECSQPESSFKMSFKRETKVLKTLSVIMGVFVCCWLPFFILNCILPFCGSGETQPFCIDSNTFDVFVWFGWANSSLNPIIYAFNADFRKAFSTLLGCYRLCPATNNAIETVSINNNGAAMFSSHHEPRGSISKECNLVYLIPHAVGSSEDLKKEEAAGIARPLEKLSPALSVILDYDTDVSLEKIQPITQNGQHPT

Assay [4] has the same target. As to the kind of experiment: HTS Assay for Allosteric Agonists of the Human D1 Dopamine Receptor: Primary Screen for Potentiators (AID 488982). Also: 0% is about no effect. An outline of the steps: as §1
Assay [5] shares this target. As to the kind of experiment: HTS Assay for Allosteric Agonists of the Human D1 Dopamine Receptor: Primary Screen for Antagonists (AID 488983).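 Also: calcium flux response to an EC80 dopamine challenge measured with no-wash dye; % is scaled to controls: 0 for no effect and ±100 for the full control effect; nearly all actives have a fitted effect of over 65% in size.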 The essentials:
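Calcium flux readout, no-wash dye, inducible HEK293 T-REx D1 line (force-coupled). Compound added after 10 s baseline, 180 s kinetic read; then dopamine at EC80, further 180 s read.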

The nature of assay [6]: Validation screen for small molecules that induce genotoxicity in human embryonic kidney (HEK293T) cells expressing luciferase-tagged ELG1 (AID 493106). Also: 0% is about no effect. An outline of the steps:
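qHTS format; 2,000 HEK293T ELG1-luc cells/well; 23 nL compound via pin tool; 16 hr, 37 °C/5% CO2; ONE-Glo, 30 min RT; luminescence read.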

Assay [7] addresses ATPase family AAA domain-containing protein 5 (Homo sapiens) (UniProt Q96QE3). As to the kind of experiment: Validation screen for small molecules that inhibit ELG1-dependent DNA repair in human embryonic kidney (HEK293T) cells expressing luciferase-tagged ELG1 (AID 493107).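 Also: cells co-treated with the DNA-damaging agent 5-fluorouridine alongside compound; series mostly up to about 46 µM; % is scaled to controls: 0 for no effect and ±100 for the full control effect; inhibitors lower the ELG1-luciferase luminescence signal; nearly all actives have a fitted effect of over 70% in size.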 The essentials: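 ELG1-luciferase HEK293T reporter; 5-fluorouridine + compound/DMSO, 16 hr, 37 °C, 5% CO2; ONE-Glo 30 min RT; luminescence read, qHTS format.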

In assay [8] the target is Thyrotropin-releasing hormone receptor (Homo sapiens) (UniProt P34981). As to the kind of experiment: qHTS for Small Molecule Agonists and Allosteric Enhancers of Human TRH Receptor: Validation Screen for Agonists (AID 493127;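 active = calcium activation more than 3 SD above the typical response in the agonist read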;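 also: intracellular calcium rise by fluo-8 fluorescence before TRH EC20 addition; 0% is about no effect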). The note with it: TRH receptor agonist cell assay; at 2 µM; stronger effect = higher value. An outline of the steps: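 Read-out: intracellular calcium release measured kinetically by FDSS (fluo-8, ex 480/em 530 nm), 1 reading/s after a 10-cycle baseline. TRHR cells, 2000/well, cultured 18 h at 33.5C, dye-loaded at room temp. Compound-evoked positive calcium signal flags agonists.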
Chain of Thyrotropin-releasing hormone receptor (Homo sapiens) (P34981 whole entry, looked up): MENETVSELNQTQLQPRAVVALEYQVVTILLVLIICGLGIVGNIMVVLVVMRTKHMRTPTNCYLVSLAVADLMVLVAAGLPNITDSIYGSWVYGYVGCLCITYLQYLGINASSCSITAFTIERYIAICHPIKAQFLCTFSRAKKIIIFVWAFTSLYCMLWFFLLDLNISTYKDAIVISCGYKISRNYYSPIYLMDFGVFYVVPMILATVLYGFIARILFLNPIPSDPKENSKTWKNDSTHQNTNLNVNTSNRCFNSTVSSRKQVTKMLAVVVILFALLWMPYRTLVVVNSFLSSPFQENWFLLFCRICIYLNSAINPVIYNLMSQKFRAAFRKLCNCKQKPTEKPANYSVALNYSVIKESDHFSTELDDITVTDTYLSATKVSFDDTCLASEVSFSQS

The nature of assay [9]: Nrf2 qHTS screen for inhibitors: Validation (AID 493153; active = well fitted inhibition curve with a large enough effect in the main read-out, with a control signal flat, not every such curve was filed as active). The note with it: Potency: luciferase luminescence; viability change: measured here: cytotoxicity max response. The essentials:
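Concentration-response test in A549 ARE_Fluc reporter cells (5% FBS OPTI-MEM), compound exposure 18-24 h at 37°C, 5% CO2. Cell viability measured first by CellTiter-Fluor fluorescence; ARE-driven luciferase luminescence then measured as Nrf2 activity.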

Assay [10] in a line: qHTS for Inhibitors of Cell Surface uPA Generation: Validation Assay (AID 493164).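 Also: RAW 264.7 macrophage cells exposed to compound for 18 h; 0% is about no effect.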 The essentials:
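Compounds are titrated over seven points (2.45 nM–38.3 uM final) onto pre-plated RAW 264.7 cells and incubated for 18 h. Retained intracellular ATP, measured with ATP-Lite, indicates blocked lethal factor entry.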

Assay [11] addresses Galactokinase (Homo sapiens) (UniProt P51570). The experiment in a line: qHTS Validation Assay for Inhibitors of Human Galactokinase (GALK) (AID 493189). Also: 0% is about no effect. The essentials: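 Compounds were pin-transferred into ATP buffer, then GALK-galactose mix was added (final 5 nM enzyme, 100 uM galactose, 35 uM ATP). After 1 h at room temperature, remaining ATP was measured luminescently.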

Assay [12] in a line: Validation screen for small molecules that induce DNA re-replication in SW480 colon adenocarcinoma cells (AID 504364). Also: 0% is about no effect. An outline of the steps:
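Read-out: total Hoechst intensity of nuclei by fluorescence scanning imager; hits raise the fraction of nuclei with elevated DNA content. Cells received compound for 48 hr at 37 C before a 40 min stain.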

In assay [13] the target is Peptidyl-prolyl cis-trans isomerase NIMA-interacting 1 (Homo sapiens) (UniProt Q13526). The experiment in a line: qHTS Validation Assay to Find Inhibitors of Pin1 (AID 504536; active = well fitted inhibition curve with a large enough effect in the polarisation, with a control signal flat, not every such curve was filed as active; the % refers to the polarisation;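 also: 0% = full Pin1 enzyme wells and -100% = no-enzyme wells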). The essentials:
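Fluorescence polarization competition: compounds (titration) displace HiFluor-488-labeled Pin1-1b peptide from Pin1 (0.3 uM final) in pH 7.5 HEPES buffer with DTT, 10 min at room temperature; %Activity normalized to no-enzyme wells, curves fitted.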

In assay [14] the target is Phosphoglycerate kinase, glycosomal (Trypanosoma brucei brucei) (UniProt P07378). As to the kind of experiment: qHTS Validation Assay to Find Inhibitors of Phosphoglycerate Kinase (AID 504547).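 Also: control wells lack PGK and mark full inhibition.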 The essentials:
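In TEA buffer (100mM, pH 7.6) containing 5mM MgCl2 and 0.01% Tween-20, the GAPDH-coupled PGK reaction proceeded for 60 minutes at room temperature before a single luminescence reading using Kinase-Glo Plus.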

Assay [15] concerns the target Ubiquitin carboxyl-terminal hydrolase 1 (Homo sapiens) (UniProt O94782). As to the kind of experiment: Inhibitors of USP1/UAF1: Pilot qHTS (AID 504865). Also: nearly all actives have a fitted effect of over 35% in size. Also: potency is read from the fitted curve at half-maximal effect. The essentials:
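Kinetic fluorescence assay: 1nM USP1/UAF1, 15 min compound preincubation, then 150nM Ub-Rho; 480/540 nm.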

A short description of assay [16]: qHTS for Inhibitors of ATXN expression: Validation of Cytotoxic Assay (AID 588349). Also: % is scaled to controls: 0 for no effect and ±100 for the full control effect. The essentials:
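Cytotoxicity counter-screen: HEK293 cells exposed to compound titrations, 72 hr, 37 degrees C. Read-out is intracellular ATP (CellTiter Glo luminescence) as a viability measure.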

The nature of assay [17]: qHTS for Inhibitors of ATXN expression: Validation (AID 588378). Also: series mostly up to about 57 µM; % is scaled to controls: 0 for no effect and ±100 for the full control effect; nearly all actives have a fitted effect of over 75% in size. The essentials: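 Validation of ATXN2 expression inhibitors uses a cell-based luciferase fusion reporter in HEK293 cells, with 24 h compound exposure and paired viability (fluorescence) and reporter (luminescence) end-point reads.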
Assay [18] deals with phosphoglycerate mutase (Leishmania major) (UniProt Q4Q090). The experiment in a line: qHTS Validation Assay to Find Inhibitors of Phosphoglycerate Mutase (AID 504548).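 Also: end-point luminescence from Kinase-GloPlus after the PGAM reaction; series mostly up to about 58 µM; % is scaled to controls: 0 for no effect and ±100 for the full control effect.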 As to conditions: Potency: inhibition qHTS. The essentials: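 L. major PGAM (1.25nM final) was added to substrate buffer and pinned compound, incubated 45 minutes at room temperature, then Kinase-GloPlus added; luminescence read after 10 minutes. Buffer: 100 mM TEA pH 7.6, 5 mM MgCl2, 0.01% Tween-20.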
Chain of phosphoglycerate mutase (Leishmania major) (Q4Q090 1-553): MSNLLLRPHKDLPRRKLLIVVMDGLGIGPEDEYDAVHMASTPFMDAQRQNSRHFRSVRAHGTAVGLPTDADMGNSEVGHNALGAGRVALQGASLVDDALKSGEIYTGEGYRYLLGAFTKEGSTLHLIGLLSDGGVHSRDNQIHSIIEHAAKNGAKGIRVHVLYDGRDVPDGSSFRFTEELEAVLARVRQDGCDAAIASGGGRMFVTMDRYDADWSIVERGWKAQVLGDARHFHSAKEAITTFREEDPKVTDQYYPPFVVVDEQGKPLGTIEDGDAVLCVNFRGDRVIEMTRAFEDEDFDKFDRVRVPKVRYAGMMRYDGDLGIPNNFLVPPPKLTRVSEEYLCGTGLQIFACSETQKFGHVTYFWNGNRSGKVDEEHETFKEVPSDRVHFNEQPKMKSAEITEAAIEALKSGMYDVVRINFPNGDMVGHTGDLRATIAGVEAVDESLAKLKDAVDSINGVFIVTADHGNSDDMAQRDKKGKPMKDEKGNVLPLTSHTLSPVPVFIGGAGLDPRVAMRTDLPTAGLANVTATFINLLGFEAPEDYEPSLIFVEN

Several values for one entry are separate records, joined by “and”; a condition that tells them apart may be missing. Identical values can stand only once. Results filed as inconclusive are left out. Activity calls are given as the source filed them. Unless noted, calls follow the shape of the dose curve; as a rule, active = well fitted curve in the direction sought with a large enough effect; inconclusive = small, poorly fitted or top-dose-only effect, or another doubt; inactive = no such curve, though single readings can be large; an effect the other way counts as inactive or inconclusive.

Chain of Galactokinase (Homo sapiens) (P51570 whole entry, looked up): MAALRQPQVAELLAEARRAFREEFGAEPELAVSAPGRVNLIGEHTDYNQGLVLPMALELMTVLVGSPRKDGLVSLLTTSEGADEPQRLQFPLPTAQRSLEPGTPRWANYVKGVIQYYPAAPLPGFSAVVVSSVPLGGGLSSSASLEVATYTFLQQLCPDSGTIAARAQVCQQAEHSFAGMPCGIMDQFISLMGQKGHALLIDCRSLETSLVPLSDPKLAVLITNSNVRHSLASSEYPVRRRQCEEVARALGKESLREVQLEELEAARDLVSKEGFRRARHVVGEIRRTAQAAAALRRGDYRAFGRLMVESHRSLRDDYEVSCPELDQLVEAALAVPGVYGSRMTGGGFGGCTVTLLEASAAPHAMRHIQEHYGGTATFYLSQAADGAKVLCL
Chain of Ubiquitin carboxyl-terminal hydrolase 1 (Homo sapiens) (O94782 whole entry, looked up): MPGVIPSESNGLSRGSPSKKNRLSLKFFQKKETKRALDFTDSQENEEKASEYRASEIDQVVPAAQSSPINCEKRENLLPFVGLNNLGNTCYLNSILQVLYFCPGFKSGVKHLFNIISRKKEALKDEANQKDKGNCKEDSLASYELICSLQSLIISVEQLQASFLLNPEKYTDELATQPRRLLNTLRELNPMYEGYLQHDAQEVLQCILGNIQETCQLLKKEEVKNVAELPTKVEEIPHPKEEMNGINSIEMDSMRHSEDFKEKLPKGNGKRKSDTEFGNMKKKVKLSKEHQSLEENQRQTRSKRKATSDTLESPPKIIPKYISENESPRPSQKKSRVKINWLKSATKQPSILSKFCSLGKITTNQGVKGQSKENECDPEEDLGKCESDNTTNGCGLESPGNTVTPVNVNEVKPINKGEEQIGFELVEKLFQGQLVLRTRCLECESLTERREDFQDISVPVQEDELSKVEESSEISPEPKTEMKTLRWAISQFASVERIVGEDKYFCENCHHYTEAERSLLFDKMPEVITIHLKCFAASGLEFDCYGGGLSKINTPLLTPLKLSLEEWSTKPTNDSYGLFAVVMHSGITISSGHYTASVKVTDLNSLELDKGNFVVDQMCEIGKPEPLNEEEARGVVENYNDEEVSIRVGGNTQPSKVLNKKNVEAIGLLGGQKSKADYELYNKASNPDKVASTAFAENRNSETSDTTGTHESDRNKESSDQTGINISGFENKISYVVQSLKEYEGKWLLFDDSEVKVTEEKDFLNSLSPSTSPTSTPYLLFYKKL
Chain of Thyrotropin receptor (Homo sapiens) (P16473 whole entry, looked up): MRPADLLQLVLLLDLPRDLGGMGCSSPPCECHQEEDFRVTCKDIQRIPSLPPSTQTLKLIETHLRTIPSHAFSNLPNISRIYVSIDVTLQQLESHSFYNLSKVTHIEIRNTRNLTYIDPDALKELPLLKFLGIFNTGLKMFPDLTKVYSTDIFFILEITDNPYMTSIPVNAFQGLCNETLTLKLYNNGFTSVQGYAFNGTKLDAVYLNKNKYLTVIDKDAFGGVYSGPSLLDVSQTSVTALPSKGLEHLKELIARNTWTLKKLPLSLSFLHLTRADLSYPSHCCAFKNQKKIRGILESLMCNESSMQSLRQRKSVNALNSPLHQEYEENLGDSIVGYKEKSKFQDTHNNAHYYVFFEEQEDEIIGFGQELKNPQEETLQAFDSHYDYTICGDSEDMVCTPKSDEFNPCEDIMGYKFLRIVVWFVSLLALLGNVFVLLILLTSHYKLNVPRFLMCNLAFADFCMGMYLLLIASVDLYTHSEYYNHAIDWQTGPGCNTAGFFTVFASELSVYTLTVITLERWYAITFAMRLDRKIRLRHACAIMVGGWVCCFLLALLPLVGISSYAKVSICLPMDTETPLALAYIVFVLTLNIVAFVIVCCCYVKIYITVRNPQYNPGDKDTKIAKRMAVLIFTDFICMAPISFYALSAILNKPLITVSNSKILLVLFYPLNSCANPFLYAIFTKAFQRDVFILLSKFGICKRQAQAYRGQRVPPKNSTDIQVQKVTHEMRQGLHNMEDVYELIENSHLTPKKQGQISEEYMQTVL
Chain of Phosphoglycerate kinase, glycosomal (Trypanosoma brucei brucei) (P07378 whole entry, looked up): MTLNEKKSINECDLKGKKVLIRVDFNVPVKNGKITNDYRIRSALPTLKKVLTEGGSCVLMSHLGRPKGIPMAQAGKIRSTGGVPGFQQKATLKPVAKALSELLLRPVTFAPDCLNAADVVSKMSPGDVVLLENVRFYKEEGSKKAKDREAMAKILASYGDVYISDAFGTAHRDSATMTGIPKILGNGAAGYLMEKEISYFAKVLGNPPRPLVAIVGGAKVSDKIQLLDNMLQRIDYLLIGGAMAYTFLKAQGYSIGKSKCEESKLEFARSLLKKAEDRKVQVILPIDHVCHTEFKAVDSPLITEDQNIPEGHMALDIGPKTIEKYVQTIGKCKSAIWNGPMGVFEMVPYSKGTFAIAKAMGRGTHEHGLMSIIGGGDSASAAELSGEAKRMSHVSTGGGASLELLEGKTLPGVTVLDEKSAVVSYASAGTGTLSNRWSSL
Chain of Peptidyl-prolyl cis-trans isomerase NIMA-interacting 1 (Homo sapiens) (Q13526 whole entry, looked up): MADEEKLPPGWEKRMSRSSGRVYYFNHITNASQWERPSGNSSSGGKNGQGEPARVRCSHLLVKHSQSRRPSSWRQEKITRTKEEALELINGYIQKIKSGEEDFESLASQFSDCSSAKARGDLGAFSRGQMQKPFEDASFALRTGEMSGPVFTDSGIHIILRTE

For `O=[N+]([O-])c1cccc2c(Br)[nH]nc12`, the outcome in assay [1], in [2] and in [10] was inactive. In addition, the Potency entry in assay [3], in assay [4], in assay [5], in assay [6], in assay [7] and in assay [9] was “inactive” throughout. Moreover, the Potency result in assay [11], in assay [12], in [13], in assay [14], in assay [15] and in [16] was “inactive” each time. Further, in [17], the Potency result was “inactive”. Moreover, the activation in [8] is -3.31% (inactive). Besides, in assay [9], the viability change was determined as 2.48%.
On to `NC(N)=N[C@@H](CCC(=O)O)C(=O)O`, for which the result in assay [1], in assay [2] and in assay [10] was inactive. For the same compound, the Potency entry in [3], in assay [4], in [5], in assay [6], in [7] and in assay [9] was “inactive” in each case. The Potency result in assay [11], in assay [12], in assay [13], in assay [14], in assay [18] and in assay [15] was “inactive” throughout. Besides, the Potency result in assay [16] and in [17] was “inactive” in each case. Besides, in [8], the activation was 0.0625% (inactive). The viability change in [9] was found to be 6.59%.
As for `CCN(CC)CCOC(=O)c1cc(Cl)c(N)cc1OC`, the outcome in assay [1], in assay [2] and in assay [10] was inactive. For the same compound, the Potency entry in assay [3], in [4], in assay [5], in [6], in assay [7] and in assay [9] was “inactive” throughout. In addition, the Potency result in [11], in [12], in assay [13], in [14], in assay [18] and in [15] was “inactive” each time. The Potency entry in [16] and in assay [17] was “inactive” in each case. In addition, the activation in assay [8] was 1.5% (inactive). The viability change in assay [9] was 2.46%.
Take `O=c1onc2cnc3ccccc3n12`: the result in [1], in [2] and in [10] was inactive. The Potency entry in assay [3], in assay [4], in assay [5], in assay [6], in [7] and in assay [9] was “inactive” in each case. The Potency entry in [11], in assay [13], in assay [18], in assay [15], in [16] and in assay [17] was “inactive” each time. Besides, the activation in assay [8] was 0.875% (inactive). Besides, the viability change in assay [9] is -4.79%.
For `CC(C)NCC(O)COc1ccc(CC(N)=O)cc1` (stereo not drawn), the result in assay [1], in assay [2] and in assay [10] was inactive. The Potency result in [3], in assay [4], in [5], in [6], in assay [7] and in assay [9] was “inactive” each time. The Potency entry in assay [11], in [13], in assay [14], in assay [15], in assay [16] and in [17] was “inactive” throughout. The activation in assay [8] is 0.875% (inactive). The viability change in assay [9] is 0.809%.
Consider `O=C(O)c1cc(=O)cc(C(=O)O)[nH]1`, for which the result in assay [1], in [2] and in [10] was inactive. In addition, the Potency result in assay [3], in assay [4], in assay [5], in assay [6], in assay [7] and in assay [9] was “inactive” in each case. In addition, the Potency entry in assay [11], in assay [13], in assay [14], in [18], in assay [15] and in assay [16] was “inactive” in each case. For the same compound, the Potency entry in assay [17] was “inactive”. The activation in [8] was 0.75% (inactive). Further, the viability change in assay [9] is -5.74%.
With `Cc1nc(N=Nc2cc(S(=O)(=O)O)c3cc([N+](=O)[O-])cc(S(=O)(=O)O)c3c2)c(COP(=O)(O)O)c(C=O)c1O`, the outcome in assay [1], in [2] and in assay [10] was inactive. The Potency entry in assay [3], in assay [4], in assay [5], in [6], in assay [7] and in assay [9] was “inactive” each time. For the same compound, the Potency result in assay [11], in assay [12], in [14], in assay [18], in assay [16] and in [17] was “inactive” in each case. In assay [8], the activation is 0.25% (inactive). Besides, in [9], the viability change was -14.8%. Moreover, the Potency in assay [15] was 50.1 µM (active) and 39.8 µM (active).
`Nc1nc2[nH]c(=O)cnc2c(=O)[nH]1`: the outcome in assay [1], in assay [2] and in assay [10] was inactive. Besides, the Potency result in assay [3], in assay [4], in assay [5], in [6], in assay [7] and in [11] was “inactive” throughout. Further, the Potency result in [12], in assay [13], in assay [14], in [18], in assay [15] and in assay [16] was “inactive” each time. Moreover, in assay [17], the Potency entry was “inactive”. Further, in assay [8], the activation was 0.312% (inactive).
